# Measurements as given in ChEMBL document CHEMBL4513216, “Probing the Open Global Health Chemical Diversity Library for Multistage-Active Starting Points for Next-Generation Antimalarials” (ACS Infect Dis, 2020).
# Among all 69,000 compounds or so, about 8,600 (12%) showed an effect of 50% or more. The sample as a whole holds a higher share of strong results than the screen did.
# System: Plasmodium berghei
# Test: Screen against P. berghei liver stage (PbLuc), transformed with Luciferase, at 10uM
# Assay type: functional, HepG2
# Conditions: tested at 10 uM
row,Structure (SMILES),INHIBITION
1,O=C(CCN1CCNCC1)N1CCC2(CC1)c1ccccc1CC2O (configuration not stated),31.6%
2,Fc1cccc(-c2c[nH]c([C@@H]3COCCN3C3CCOCC3)n2)c1,-24.1%
3,COc1cc(NC2CCS(=O)(=O)C2)ncn1 (configuration not stated),33.7%
4,Cc1nonc1CN(C)Cc1nc(-c2cccc(F)c2F)oc1C,8.99%
5,Cn1cc(CN2CCCCC2c2ccc(-c3cccc(F)c3)nc2)cn1 (configuration not stated),62.9%
6,COC(=O)c1ccc(C(=O)N2CCc3c(ncn3C3CC3)C2)cc1,-36.95%
7,CC(C)NCC1OCCc2cn(C)nc21 (configuration not stated),55.5%
8,Cc1cc(C)n(CC2CN(Cc3nc(-c4ccco4)no3)CCO2)n1 (configuration not stated),36.4%
9,CC(C)NC(=O)N1CCc2c(CNc3ncccn3)cncc2C1,-41.4%
10,CC(C)[C@@H](CO)Nc1cc(-c2cn[nH]c2)ncn1,56%
11,COc1cc(C2CC(=O)Nc3c2c(=O)[nH]n3C2CCCC2)ccc1O (configuration not stated),27.4%
12,CC(C)Oc1ccc(CN2CCC(c3n[nH]c4ncccc34)CC2)cc1,70.1%
13,CCOC(=O)c1sc(NC(=O)c2cc(=O)c(OC)c[nH]2)nc1C,8.12%
14,Cc1csc(CN(C)C(C)C(=O)N2CCc3ccccc3C2)n1 (configuration not stated),38%
15,CCc1nc(CN2CCCC2C(=O)NC)cs1 (configuration not stated),49%
16,Clc1ccc2oc(C3CCN(Cc4cccnc4)CC3)nc2c1,73.4%
17,Cc1nc(N2CCCC2)ncc1-c1cc(O)n2ncnc2n1,16.8%
18,O=C(c1cnc2ccccc2c1)N1CCCC(O)(CN2CCCC2)C1 (configuration not stated),16.2%
19,COCCNC(=O)[C@H]1CN(Cc2scnc2C)C[C@H]2OCC[C@@H]12,-44.8%
20,c1cncc(CN(CCCn2ccnc2)CC2CCOC2)c1 (configuration not stated),44.8%
21,CN(C)S(=O)(=O)N1CCCC(c2ccncn2)C1 (configuration not stated),25.6%
22,Cn1ccc(C(=O)NC2CCC23CCN(CC2CCOCC2)CC3)c1 (configuration not stated),12%
23,O=C(NC1CC1)[C@H]1C[C@@H]2CCN(CCc3ccccc3)C[C@H]2O1,44.4%
24,Cc1ccccc1Oc1ncccc1CNC1CCC1,28%
25,Cc1ccc(C(=O)N2CCCC(c3cc(C(F)(F)F)[nH]n3)C2)o1 (configuration not stated),54.4%
26,Cn1cc(CN2CCC3(CCCN3S(C)(=O)=O)CC2)cn1,53.5%

row,Structure (SMILES),INHIBITION
1,Cc1nnc([C@@]23CCO[C@@H]2CCN(S(C)(=O)=O)C3)o1,23.3%
2,NC(=O)NC(=O)CCSCc1coc(-c2cccc(Cl)c2)n1,5.91%
3,Cc1noc(C)c1CN1C[C@H](OCC2CC2)[C@H]2COC[C@H]21,-41%
4,Cn1cnnc1CNC(=O)c1ccc(Br)cc1O,-48.5%
5,O=C(NCCNC(=O)C1Cc2cc(F)ccc2O1)C1CCCCC1 (configuration not stated),-0.529%
6,CNC(=O)CCN1CCC(c2nnc(Cn3cccn3)n2C2CC2)CC1,-0.71%
7,O=C(C1CCCC1)N1CCC2(CC1)COCCN2CC1CC1,39.1%
8,COc1ccc2c(c1)C(C(=O)N(C)CCc1cnn(C)c1)CC(=O)N2 (configuration not stated),82.3%
9,O=C(c1ccccc1OC1CCCC1)N1CCCC(n2cncn2)C1 (configuration not stated),49.8%
10,O=C(N[C@@H]1CN(Cc2cccs2)[C@@H]2COC[C@@H]21)C1CCC1,-0.804%
11,CC(C)c1nnc(CN2CCC3(CC2)Nc2ccccc2NC3=O)o1,-20.7%
12,CCOc1ccc(NC(=O)Nc2cnc(N3CCOCC3)nc2)cc1,-8.66%
13,CC(C)C(C)N(C)C(=O)COc1ccccc1C#N (configuration not stated),16.8%
14,CC(C)N(CC(N)=O)Cc1cccc(Br)c1,16.6%
15,COc1c(C)cnc(CNCC(C)C)c1C,11.95%
16,N#CC1CCN(C(=O)NCCc2ccc(Cl)s2)CC1,-7.31%
17,COc1ccc(C(=O)NS(=O)(=O)c2cncc(Br)c2)cc1,-2.48%
18,O=C1N(c2cccnc2)CCC12CCCN(Cc1ccoc1)C2 (configuration not stated),-29.3%
19,COc1ccc2c3c1CN(C(C)=O)CC3=CC(C)(C)CO2,52.5%
20,COc1cccc2ccn(CC(=O)NCCC(C)C)c12,9.04%
21,COc1ccccc1NC(=O)NCC(O)c1ccc(F)cc1F (configuration not stated),12.7%
22,CSc1cccc(CN2CCn3nc(CNC(C)=O)cc3C2)c1,8.38%
23,Cc1cc(C(F)(F)F)nc(N2CCN(Cc3nccn3C)CC2)n1,74%
24,Cc1nc[nH]c1CN1CCCC12CCN(c1ccccn1)CC2,20.9%
25,NC1(c2nc(-c3ccccc3)cc(=O)[nH]2)CCCC1,-13.7%
26,Cc1c(C2CCCN(C(=O)c3cccnc3)C2)n2c(nc1=O)CCC2 (configuration not stated),-73.1%
